hgDAF-12 ag: H. glycines DAF-12 receptor agonists, primary screen, cell-based, luminescence, HEK293, GAL4 fusion, UAS-luciferase | Nuclear hormone receptor DAF-12 (Heterodera glycines), GAL4 fusion | HEK293 GAL4-hgDAF12 UAS-luciferase reporter, agonist luminescence; normalized to butyrate control | activation, % at 6.8 µM | 370,000 tested, 1.8% active | AID 687014, 2013;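 active means activation above a cutoff set at the mean of all screened compounds plus 3 SD, cut at about 10% in these data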;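 further: 0% = DMSO wells and 100% = sodium butyrate wells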
ssDAF-12 act: S. stercoralis DAF-12 nuclear receptor activators, primary screen, cell-based, luminescence, HEK293, GRIP1 co-expression, lit1-tk-luc; Nuclear hormone receptor DAF-12 (Strongyloides stercoralis); HEK293 ssDAF-12/GRIP1 lit1-tk-luc reporter; % of 3 µM dafachronic acid response; activation, % at 6.8 µM; 370,000 tested, 1% active; AID 652126, 2013;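 active means activation above the mean over all tested compounds plus 3 SD, cut at about 0.9% in these data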;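 further: 0% = DMSO-only wells and 100% = 3 µM delta7-dafachronic acid wells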
DAX1 inh-1: DAX1 (NR0B1) inhibitors, primary screen, cell-based, HEK293, Gal4-DAX1, luciferase luminescence; HEK293 Gal4-DAX1 luciferase reporter; AID 504766, 2011; inhibition, % at 6.75 µM; 340,000 tested, 0.99% active;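 active means inhibition above the mean over all tested compounds plus 3 SD, cut at about 4.2% in these data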;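 further: 0% = DAX1-transfected cells with DMSO and 100% = empty-vector control cells with DMSO; inhibition shows as a rise in luminescence from relieved DAX1 repression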
GAA850 FXN act: FXN promoter activators, primary screen, cell-based, luciferase luminescence, HEK293 lucGAA850; 360,000 tested, 0.56% active; HEK293 lucGAA850 FXN promoter luciferase reporter, 24 h; percent of 10 µM SAHA response; activation, % at 6 µM;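 active means activation above the average of all compounds screened plus 3 SD, cutoff fixed separately per campaign, cut at about 7.5% in these data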;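 further: 0% = DMSO wells and 100% = 10 µM SAHA wells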
DAX1 inh-2: DAX1 (NR0B1) inhibitors on StAR promoter, primary screen, cell-based, luminescence, SF-1 (NR5A1), full-length DAX-1 | AID 652010, 2013 | inhibition, % at 6.8 µM | 370,000 tested, 1.1% active | HEK293T StAR-luciferase reporter, SF-1/DAX-1 repression relief;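 active means inhibition above the mean over all tested compounds plus 3 SD, cut at about 3.6% in these data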;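 further: 0% = DAX-1 cells with DMSO and 100% = cells lacking DAX-1 with DMSO; higher inhibition means more luminescence from relief of DAX-1 repression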
hcDAF12 agonist: H. contortus DAF-12 nuclear receptor activators, primary screen, cell-based, luminescence, HEK293, lit1-tk-luc reporter; 370,000 tested, 1.4% active; activation, % at 6.8 µM; HEK293 hcDAF-12 lit1-tk-luc reporter; 0% DMSO, 100% Δ7-dafachronic acid;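 active means activation above the mean of all tested compounds plus 3 SD, cut at about 5.5% in these data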;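 further: 100% = response to 3 µM Δ7-dafachronic acid high control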
DAX1 conf: DAX1 (NR0B1) inhibitors relieving SF-1 repression, confirmation, cell-based, luminescence, HEK293T, full-length DAX-1, SF-1 activated StAR promoter. shares compounds with DAX1 inh-2. 2,400 tested, 87% active. inhibition, % at 6.8 µM. HEK293T StAR-promoter luciferase reporter, SF-1/DAX-1 repression;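 active means inhibition above the average of every tested compound plus 3 SD, cut at about 3.8% in these data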;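 further: 0% = DAX-1 cells with DMSO and 100% = no DAX-1 control cells with DMSO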
Target sequence (P51843 whole entry, looked up): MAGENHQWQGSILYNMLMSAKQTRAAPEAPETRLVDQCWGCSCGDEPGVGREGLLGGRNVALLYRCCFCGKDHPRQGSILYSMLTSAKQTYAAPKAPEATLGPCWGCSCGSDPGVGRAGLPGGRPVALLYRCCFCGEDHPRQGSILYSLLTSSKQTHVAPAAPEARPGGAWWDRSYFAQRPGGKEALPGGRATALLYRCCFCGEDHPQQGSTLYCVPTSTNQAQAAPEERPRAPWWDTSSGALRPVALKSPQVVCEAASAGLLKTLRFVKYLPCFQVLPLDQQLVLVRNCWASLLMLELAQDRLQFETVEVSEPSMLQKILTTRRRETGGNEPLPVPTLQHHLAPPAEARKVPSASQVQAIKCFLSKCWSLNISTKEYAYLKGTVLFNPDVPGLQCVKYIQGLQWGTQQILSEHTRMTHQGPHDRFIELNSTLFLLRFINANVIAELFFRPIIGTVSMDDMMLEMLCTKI
SF1 mutant ctr: StAR reporter signal changes without DAX1, counter-screen for DAX1 inhibitor project, cell-based, luminescence, AF-2 mutant SF-1, transactivation; shares compounds with DAX1 inh-2; HEK293 StAR-luciferase, SF-1 AF2 mutant; inhibition, % at 6.8 µM; 2,400 tested, 78% active; AID 652136, 2013;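 active means inhibition above the mean of all tested compounds plus 3 SD, cut at about 3% in these data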;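 further: 0% = DAX-1 transfected cells with DMSO and 100% = cells without DAX-1 with DMSO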
LXRb hcDAF ctr: LXR agonists, Gal4 luciferase reporter, confirmation, counter-screen for hcDAF-12 agonist project, cell-based, luminescence, HEK293, H. contortus campaign; activation, % at 6.8 µM; shares compounds with hcDAF12 agonist; HEK293 Gal4-LXR tk-luc reporter, 24 h; normalized: DMSO 0%, positive control 100%; 3,400 tested, under 10 active; AID 743027, 2013;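 active means mean percent activation of the reporter above a cutoff set as the average over tested compounds plus their standard deviation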
hcDAF12 conf: H. contortus DAF-12 receptor agonists, confirmation, cell-based, luminescence, HEK293, lit1-tk-luc, triplicate | shares compounds with hcDAF12 agonist | HEK293 hcDAF-12 lit1-tk-luc reporter; % of Δ7-dafachronic acid response | activation, % at 6.8 µM | 3,400 tested, 61% active | AID 743032, 2013;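 active means mean activation across triplicate tests above the threshold derived from the earlier primary screen, cut at about 5.5% in these data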;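 further: 0% = DMSO only wells and 100% = 3 µM Δ7-dafachronic acid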
hgDAF12 conf: H. glycines DAF-12 receptor agonists, confirmation, cell-based, luminescence, HEK293, GAL4-LBD fusion | shares compounds with hgDAF-12 ag | 3,300 tested, 80% active | activation, % at 6.8 µM | AID 743050, 2013 | HEK293 GAL4-hgDAF12 luciferase reporter, agonist mode; percent of butyrate response;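 active means mean activation over triplicate wells above the hit cutoff derived from the earlier primary screen, cut at about 11% in these data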;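 further: 0% = DMSO low control and 100% = 2 mM sodium butyrate high control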
LXR ag 2: LXR agonists, Gal4 luciferase reporter, confirmation, counter-screen for hgDAF-12 agonist project, cell-based, luminescence, HEK293, H. glycines campaign. 3,300 tested, under 10 active. 24 h. activation, % at 6.8 µM. shares compounds with hgDAF-12 ag;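 active means mean activation of the triplicate above a set limit carried over from the primary screen, none filed active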
* hit, by the source's call; x = no result shown. This is a sample that favours compounds with a hit; in the whole collection about 4.5% have one here.

SMILES	hgDAF-12 ag	ssDAF-12 act	DAX1 inh-1	GAA850 FXN act	DAX1 inh-2	hcDAF12 agonist	DAX1 conf	SF1 mutant ctr	LXRb hcDAF ctr	hcDAF12 conf	hgDAF12 conf	LXR ag 2
Nc1ccccc1C(=O)OCCc1ccccc1	24*	0	1	1	5.6*	11*	13*	4.1*	2	9.7*	15*	1
Cc1cnc(NC(=O)CN2CCCCC2)s1	2	0	0	0	0	1	x	x	x	x	x	x
O=C(NCCN1CCC2(CC1)C(=O)NCN2c1ccccc1)c1ccc(OC(F)(F)F)cc1	-1	-1	x	x	-1	2	x	x	x	x	x	x
Cc1cc2c(cc1C)NP(=S)(c1ccccc1)N2	19*	1.2*	0	-3	11*	8.0*	13*	8.4*	2	13*	x	x
CC12CC[C@H]3[C@@H](CCC4(O)C[C@H](O)CCC34/C=N/NC(=O)c3ccccc3F)C1(O)CCC2C1=CC(=O)OC1 (stereo partly specified)	6	-1	1	3	0	4	x	x	x	x	x	x
COc1ccc(-c2cc(=Nc3ccccc3)c3cc(C)ccc3o2)cc1	22*	0	-1	5	5.1*	7.3*	6.1*	4.3*	0	1	18*	1
Cc1cc(OCC(=O)N2CCCN(C)CC2)ccc1Cl	2	0	0	2	5.2*	0	3	0	x	x	x	x
CC1CCN(CC(=O)c2ccc3c(c2)OCCO3)CC1	17*	0	3	7	8.0*	8.9*	14*	8.6*	2	8.3*	16*	1
Nc1ccc(N=Nc2ccccc2)cc1	2	-1	2	-1	0	0	x	x	x	x	x	x
C[C@@H]1CN([C@@H](C)CO)C(=O)CCCn2nncc2CO[C@@H]1CN(C)C(=O)Oc1cccc2ccccc12	4	-1	1	-1	0	2	x	x	x	x	x	x

Bioassay records: PubChem, The Scripps Research Institute Molecular Screening Center
